In the library only some 5.8% were active in any assay of this set; here they are far more common.
SW480 rereplic = induces DNA re-replication in SW480 colon adenocarcinoma cells. hit rate 1.8% among 340,000. SW480 DNA re-replication, Hoechst DNA content imaging, 48 h. AID 624297. Potency, µM (doses to about 46.1 µM), for inactives: at the highest dose re-replication activation, usual class: activators; further: % of control where 0% means no effect; nearly all actives have a fitted effect of over 55% in size
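Treated cells incubate 48 hr (37 C, 5% CO2), are stained 40 min with Hoechst, and nuclear fluorescence is enumerated; a rise in nuclei with high DNA signal marks re-replication.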
MCF10A rereplic = induces DNA re-replication in MCF 10a normal breast cells. hit rate 2.9% among 350,000. MCF 10A DNA re-replication, Hoechst nuclear intensity, 48 h. Potency, µM (doses to about 46.1 µM), inactives show top-dose activity, positive = re-replication, most hits filed as activators. AID 624296; further: % of control where 0% means no effect; nearly all actives have a fitted effect of over 50% in size
KB-V1 cytotox = KB-V1 MDR subline cytotoxicity. KB-V1 MDR cells viability, CellTiter-Glo, 72 h. Potency, µM (highest dose often 46.1 µM), hits mostly cytotoxic. hit rate 3.4% among 400,000. AID 1347076; further: on the % scale 0 is the no-effect control and ±100 the full control effect; nearly all actives have a fitted effect of over 60% in size
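Luminescent ATP read-out (CellTiter-Glo, 10 min) measures survival of drug-selected KB-V1 MDR cells after 72 h, 37 degrees C compound exposure. Medium: phenol-red-free DMEM, 10% FBS. Values from fitted concentration-response curves.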
PINK1 expr mod = modulators of PINK1 expression. PINK1 immunofluorescence, high-content cytometry, 24 h. Potency, µM (titrated, usually from 76.6 µM), for the others: at the top dose activation (PINK1 increase), actives largely listed as activators. hit rate 0.2% among 410,000; active means well fitted activation curve with a large enough effect; inconclusive means small, poorly fitted or top-dose-only effect; cell line not stated here; further: % of control where 0% means no effect; nearly all actives have a fitted effect of over 65% in size
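Fluorescence from anti-PINK1 antibody, together with nuclear and cell stains, was scanned on a laser-scanning cytometer. Before staining, stable-line cells were incubated 24 hours with compounds at 5 concentrations; primary antibody 12 h at 10 degrees C.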
12-LOX inh = blocks human arachidonate 12S-lipoxygenase; P18054; purified 12hLO, xylenol orange hydroperoxide absorbance; Potency, µM (highest dose often 108 µM), for the others: at the top dose activity change, negative = inhibition, hits mostly inhibitors; hit rate 1.1% among 580,000; AID 1671190; further: on the % scale 0 is the no-effect control and ±100 the full control effect
Target sequence (P18054 whole entry, looked up): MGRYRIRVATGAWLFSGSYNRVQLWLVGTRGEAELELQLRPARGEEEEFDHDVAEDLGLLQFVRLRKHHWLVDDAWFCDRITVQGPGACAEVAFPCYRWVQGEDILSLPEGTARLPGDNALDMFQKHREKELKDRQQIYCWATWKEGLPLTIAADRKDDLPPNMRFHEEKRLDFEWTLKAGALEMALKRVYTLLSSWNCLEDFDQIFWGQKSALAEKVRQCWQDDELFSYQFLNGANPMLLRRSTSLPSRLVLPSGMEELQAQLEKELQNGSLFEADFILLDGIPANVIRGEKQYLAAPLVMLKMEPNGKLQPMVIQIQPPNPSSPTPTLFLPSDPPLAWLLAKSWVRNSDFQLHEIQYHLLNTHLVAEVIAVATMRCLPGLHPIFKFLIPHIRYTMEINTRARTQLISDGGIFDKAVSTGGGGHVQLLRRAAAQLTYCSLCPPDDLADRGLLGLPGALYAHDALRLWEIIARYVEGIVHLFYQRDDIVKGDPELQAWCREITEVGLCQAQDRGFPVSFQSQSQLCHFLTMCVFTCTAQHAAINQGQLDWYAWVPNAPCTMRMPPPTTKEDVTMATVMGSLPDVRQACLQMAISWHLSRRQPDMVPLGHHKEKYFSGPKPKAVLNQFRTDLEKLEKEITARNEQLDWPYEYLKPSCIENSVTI
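Hydroperoxide product was detected by ferrous iron/xylenol orange as the 573 to 405 nm absorbance ratio. Arachidonic acid at 40 uM (final) was turned over for 30 min at room temperature by 150 nM human 12hLO, pH 7.0 Hepes buffer, after 15 min compound preincubation.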
KB-3-1 cytotox = KB-3-1 parental cell cytotoxicity | KB-3-1 viability, CellTiter-Glo ATP luminescence, 72 h | hit rate 1.4% among 400,000 | AID 1347075 | Potency, µM (highest dose often 46.1 µM), actives largely listed as cytotoxic; further: on the % scale 0 is the no-effect control and ±100 the full control effect; nearly all actives have a fitted effect of over 60% in size
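72 h, 37 °C compound treatment of KB-3-1 parental cells; CellTiter-Glo added, 10 min, luminescence read. Data corrected against DMSO-only plates and normalized before curve fitting.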
* marks the source's active call; other numbers are inactive results; i = inactive; ? = inconclusive; / = no result shown; ! = repeats disagree; [ ] = remark or other dose. Unless noted, the call rests on the fitted dose curve; in most records, active means well fitted curve in the direction sought with a large enough effect; inconclusive means small, poorly fitted or top-dose-only effect, or another doubt; inactive means no such curve, though single readings can be large; an effect the other way counts as inactive or inconclusive. Potency means the concentration at half of the fitted maximal effect.

SMILES	SW480 rereplic	MCF10A rereplic	KB-V1 cytotox	PINK1 expr mod	12-LOX inh	KB-3-1 cytotox
Cc1ccc(C(=O)Nc2nnc(SCC(=O)N3CCCc4ccccc43)s2)cc1	4%	?	23µM*	2%	-7%	i
COc1ccc(-c2nc(-c3ccccc3)nc(N3CCN(C)CC3)c2C#N)cc1	-17%	11%	?	2%	-12%	?
CCCCc1ccc(NC(=O)c2nn(CC)c(=O)c3ccccc23)cc1	/	/	/	/	0%	/
CCC(=O)NC(c1ccco1)c1cc(Cl)c2cccnc2c1O (stereo unspecified)	2.6µM*	?	?	-1%	-23%	?
N#C/C(=C\c1ccco1)C(=O)NCc1ccccc1	-160%	-4%	i	5%	/	i
O=C(O)C(c1c[nH]c2ccccc12)N1CCN(c2ccc(F)cc2)CC1 (stereo unspecified)	/	/	/	/	-21%	/
COc1cc(OC)cc(C(=O)Nc2nnc(NC(=S)Nc3ccccc3)s2)c1	9%	10µM*	i	0%	/	i
CC(=O)c1cc(C)cc(C(C)=O)c1O	/	/	/	/	1%	/
O=C(NCCc1ccccc1)c1c(O)c2ccccc2[nH]c1=O	4%	13%	i	10%	3%	i
CCCCn1c(=O)n(CC(=O)Nc2ccc(C)cc2)c(=O)c2c1ncn2Cc1ccco1	/	/	/	/	-25%	/
CCCCCCCCCCCCCCCC[n+]1ccc(C)c2ccccc21	/	/	13µM*	/	/	3.7µM*
COc1ccccc1/C=N/NC(=O)c1nnn(-c2nonc2N)c1-c1ccccc1	2%	2%	i	4%	-10%	i
Cc1ccc(-n2cccc2/C=C2/C(=N)N3C(=NC2=O)SN=C3S(C)(=O)=O)cc1	-3%	16µM*	i	3%	?	i
CCOC(=O)[C@]12CCCC=C1N(Cc1ccc(Cl)cc1Cl)C(=O)[C@H](CC(=O)NCc1cccc(C(F)(F)F)c1)C2	/	/	16µM*	3%	-2%	?
COc1ccc2nc(NC(=O)c3ccoc3C)sc2c1	13%	?	7.3µM*	5%[38.3 µM]	-1%	i
FC(F)(F)c1nnc2c(Sc3ccccc3)nc3ccc(Cl)cc3n12	?	12µM*	?	-6%	-5%	?
Fc1ccccc1-c1cc2ncccc2cn1	-4%	-8%	i	2%	?	i
COc1ccc([C@H]2CC(=O)C=C(c3ccc(OC)cc3OC)C2)cc1	13µM*	?	1.5µM*	4%	5%	0.82µM*
CCCS(=O)(=O)N1CCC(C(=O)NCCCOC)CC1	-7%	0%	i	0%	0%	i
CCC(=O)N1CCCC(C(=O)N(C)Cc2cccc(C(F)(F)F)c2)C1 (stereo unspecified)	/	/	/	/	9%	/
Cc1cccc2cc3c(NC(=O)c4ccccn4)nn(C)c3nc12	?	8.2µM*	i	11%	-2%	i
Cc1cccc(CN2CCCC3(CCN(c4cc(C)c5ccccc5n4)C3)C2=O)c1 (stereo unspecified)	/	/	/	/	63%	/
Cc1cccc(N2CCN(C(=O)Cc3cn(C)c4ccccc34)CC2)c1C	?	18µM*	18µM*	-2%	-41%	?
CCOC(=O)[C@]12CCCC=C1N(Cc1ccco1)C(=O)[C@H](CC(=O)NCCCCc1ccccc1)C2	/	/	15µM*	-1%	?	?
CCC/C(=N\NC(=O)C(C)C)c1ccccc1	/	/	/	/	-22%	/
SMILES	SW480 rereplic	MCF10A rereplic	KB-V1 cytotox	PINK1 expr mod	12-LOX inh	KB-3-1 cytotox
Cc1cc(C)c(NC(=O)CSc2nnc(-c3ccncc3)n2Cc2ccco2)c(Cl)c1	-4%	0%	23µM*	1%	-2%	?
Cc1ccc2c3c(c(SCC(=O)Nc4nonc4C)nc2c1)CCCC3	7%	?	i	10µM*	-12%	i
COc1ccccc1OCCn1c(=O)sc2ccccc21	4%	11%	15µM*	-2%[38.3 µM]	-24%	i
NC(Cc1ccc(OC(F)(F)F)cc1)C(=O)O (stereo unspecified)	/	/	/	/	-21%	/
COc1ccc(CCNC(=O)CSc2nc(-c3ccccc3C)nc3cc(=O)[nH]n23)cc1OC	/	/	/	/	2%	/
C=CCn1c(SCc2nc3ccccc3[nH]2)nnc1-c1ccccn1	7%	4%	i	3%	-15%	i
N#Cc1nc(C2CC2)oc1N1CCN(Cc2cccc(F)c2F)CC1	/	/	/	/	-24%	/
C[C@@H]1C(c2ccc(F)cc2)=NN(c2ccccc2)[C@H]1C(=O)N1CCOC1=O	3%	?	i	3%	-22%	?
COc1ccc(OC)c(S(=O)(=O)N2CCCCC2C(=O)N2CCN(c3ccccn3)CC2)c1 (stereo unspecified)	?	-22%	9.2µM*	1%	-8%	i
COc1ccc(C2c3ccc4ccccc4c3Oc3ncn(CCO)c(=N)c32)cc1 (stereo unspecified)	?	?	i	-2%	/	i
Cn1nc(-c2ccccn2)nc2c(=O)n(C)c(=O)nc1-2	0.82µM*	2.9µM*	i	-2%	?	?
COC(=O)CNC(=O)C1(c2ccccc2)CCC1	/	/	/	/	14%	/
FC(F)(F)c1cc(Oc2ccccc2)nc(-c2ccccn2)n1	?	18%	15µM*	1%[38.3 µM]	0%	?
COc1cc(CNn2cnnc2)ccc1OCc1ccccc1F	/	/	/	/	0%	/
O=C(CSc1nnc2c(n1)[nH]c1ccc(F)cc12)Nc1ccccc1F	-8%	-1%	i	5%	0%	i
O=C(c1ccc(CS(=O)c2cccc(Cl)c2)o1)N1CCOCC1 (stereo unspecified)	2%	3%	i	-1%	-24%	i
COc1ccc(NC(=O)CCc2ccccc2)cc1S(=O)(=O)N1CCCCC1	-2%	5%	5.2µM*	1%	358%	?
O=C(NC1CCCCCC1)c1cc(S(=O)(=O)N2CCCCC2)ccc1N1CCOCC1	-15%	0%	i	1%	-2%	i
O=C(OCc1cccc(Cl)c1)c1cc([N+](=O)[O-])ccc1N1CCOCC1	?	?	?	6%	-19%	?
CSc1ccccc1OCc1cc(C(=O)NCCC2=CCCCC2)no1	2%	9%	23µM*	11%	477%	i
COc1ccc(-c2nnc(SCc3cc(=O)c4cc(C)cc(C)c4[nH]3)n2C)cc1	/	/	?	3%	-21%	8.2µM*
Cc1nnc(-c2ccncc2)nc1C	/	/	/	/	10%	/
CCn1cc(S(=O)(=O)N2CCCC(Cc3ncc(C)n3Cc3ccccc3)C2)cn1 (stereo unspecified)	/	/	/	/	45%	/

From PubChem BioAssay
